Source: PubChem BioAssay
MPTP block: permeability transition pore inhibition | isolated mouse mitochondria, Ca2+ swelling absorbance, 30 min | inhibition, % at 10 µM | 360,000 compounds, 1.4% hits | AID 602449;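 active means inhibition of 50% or more, scaled per plate between neutral and stimulator controls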;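 further: 0% = DMSO wells given calcium and 100% = 1 mM EGTA wells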
dFosB act: activators of mouse delta FosB homodimer; P13346; activation, % at 25 µM; 340,000 compounds, 0.99% hits; purified delta FosB, TAMRA-CDK5 oligo fluorescence polarization; percent of positive-control signal above neutral wells;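 active means mean activation above about 17%, with every replicate also reaching it, limit read from the data, passing the limit was not always enough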
Target sequence (P13346 whole entry, looked up): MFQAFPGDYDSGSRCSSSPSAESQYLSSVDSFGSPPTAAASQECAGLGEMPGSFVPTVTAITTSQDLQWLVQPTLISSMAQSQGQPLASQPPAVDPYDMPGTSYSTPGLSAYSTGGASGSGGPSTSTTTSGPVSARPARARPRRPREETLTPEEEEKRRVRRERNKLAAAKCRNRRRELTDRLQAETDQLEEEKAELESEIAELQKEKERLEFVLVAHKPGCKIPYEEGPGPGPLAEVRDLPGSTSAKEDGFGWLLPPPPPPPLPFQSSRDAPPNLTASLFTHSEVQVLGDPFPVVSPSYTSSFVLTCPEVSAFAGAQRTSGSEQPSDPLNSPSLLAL
HSF1 inhib: HSF1 inhibition; NIH3T3-HGL HSE-luciferase, MG132-induced, luminescence 8 h; stronger effect = lower value; activity change, negative = inhibition, % at 7.5 µM (by protocol); 300,000 compounds, 0.77% hits;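 active means more than half of replicate wells show activity change below -50%, luminescence cut by over half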;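 further: luciferase reports HSF-1 transcriptional activity via heat shock element; 0% = median of DMSO wells and -100% = zero luminescence signal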
HSF-1 act: increases HSF-1 driven luciferase reporter signal; NIH3T3-HGL HSF-1 luciferase reporter, MG132, 8 h; 100% = twice DMSO control signal; activation, % at 9 µM; 300,000 compounds, 1.7% hits;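 active means mean replicate activation of at least 50% with a set share of replicates each reaching 50%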;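 further: 0% = median of the neutral control wells and 100% = twice that signal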
HSP90 inh: HSP90 refolding inhibition in rabbit reticulocyte lysate. luciferase refolding luminescence, 3 h. inhibition, % at 5.6 µM. 290,000 compounds, 0.91% hits;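 active means inhibition above the screen-wide mean plus 3 SD, computed separately per campaign, cut at about 16% in these data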;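 further: 0% = DMSO wells and 100% = 60 µM geldanamycin wells; inhibitors lower the luminescence because luciferase stays unfolded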
Platelet DG rel: platelet dense granule release activity; human platelet-rich plasma, SFLLRN dense granule ATP release, luminescence; inhibition, %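 (compounds screened at 7.5 µM in platelet-rich plasma)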; 300,000 compounds, 0.22% hits;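 active means mean replicate score, as percent of positive control, at or above 50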
The depositor's hits bear a star; ? = inconclusive; nt = no result shown. A selection: hits, their analogues and other compounds. The true share with any hit is near 4.9%.

SMILES | MPTP block | dFosB act | HSF1 inhib | HSF-1 act | HSP90 inh | Platelet DG rel
CCC(=O)N1CCN(c2ccc(NC(=O)c3ccc4ccccc4c3)cc2)CC1 | 1 | -12 | 28 | 66* | -3 | 1
Cc1cccc(Nc2nc(N)c([N+](=O)[O-])c(NCc3ccccc3)n2)c1 | 7 | 39* | 8 | 20 | 3 | 7
COc1ccc(Cn2cc3c(-c4ccc(F)cc4)nnc-3c3cc(OC)c(OC)cc32)cc1 | 4 | 34* | nt | nt | -2 | nt
CC(C)(O)C(=O)NNC(=S)Nc1ccc(F)c(Cl)c1 | -1 | 7 | 6 | -3 | 4 | 9
O=C(NN/C(=N/S(=O)(=O)c1ccc(Cl)cc1)c1ccccc1)c1cccc(Cl)c1 | 0 | -18 | 16 | 52* | 0 | -33
Cc1nc(N2CCC(C)CC2)c2c(C)c(C(=O)Nc3ccc4c(c3)OCCO4)sc2n1 | -1 | -1 | -2 | 2 | -2 | 3
COC(=O)c1ccc(C)c(NC(=O)c2ccc(Cn3cc([N+](=O)[O-])cn3)o2)c1 | 2 | 1 | 25 | 60* | -2 | 3
Cc1ccccc1Nc1nnc(SCC(=O)c2c(N)n(C3CC3)c(=O)[nH]c2=O)s1 | -2 | -4 | nt | nt | nt | nt
O=C(/C=C/c1cccc([N+](=O)[O-])c1)NCCSCc1c(Cl)cccc1Cl | -9 | -10 | -8 | 2 | -4 | -8
Cn1nnc2cc(NC(=O)Nc3ccccc3F)ccc21 | -1 | nt | nt | nt | nt | nt
O=c1[nH]c2c(s1)C=Nc1ccccc1N2 | 4 | 7 | 34 | 70* | -2 | 77*
CCc1nnc(NC(=O)C2Cc3ccccc3CN2S(=O)(=O)c2ccc(C)cc2)s1 (stereo not drawn) | 2 | -13 | 25 | 58* | -3 | -1
CCN1C(=O)[C@@H]2[C@@H](c3ccc(-c4ccc(C(C)=O)cc4)c(OC)c3)N3CCCC[C@@]3(C(=O)OC)[C@@H]2C1=O | 0 | -1 | 3 | -6 | nt | -6
CCOc1ccc(OCCSc2nnnn2-c2ccccc2)cc1 | 12 | -2 | 5 | 1 | 1 | 6
COc1ccc(CN2CCN(S(=O)(=O)c3ccccc3)CC2)cc1Br | 3 | 0 | -61* | -69 | -1 | 1
CC(C)(C)S(=O)N1Cc2cc(C(=O)NCC(F)(F)F)nc(-c3cccc(-c4cccc(F)c4)c3)c2[C@H]1CCO (stereo partly drawn) | 0 | nt | nt | nt | nt | nt
COc1ccc(/C=C2\SC(=S)N(CCC(=O)Nc3ccc(O)cc3)C2=O)cc1 | 6 | 34* | 2 | 11 | 1 | -1
CN(C)C(CNC(=O)c1cc(Br)ccc1Cl)c1ccco1 (stereo not drawn) | 2 | -8 | -2 | 4 | -1 | 3
CCC(=O)Nc1ccc(NC(=O)c2cc3ccccc3o2)c(OC)c1 | 2 | -6 | 19 | ? | -3 | -3
COc1ccc(NC(=O)c2nnn(CC(=O)Nc3ccc4c(c3)OCO4)c2N)cc1OC | 0 | -4 | -5 | 5 | -4 | 17
CCc1[nH]nc2c1C1(CCN(C(=O)OCc3ccccc3)CC1)C(C#N)=C(N)O2 | -1 | -2 | 7 | 55* | -2 | 4
Cc1noc(C)c1-c1ccc2nc[nH]c(=O)c2c1 | -1 | -3 | 4 | 12 | nt | -4
Clc1ccccc1-c1nc(-c2ccccc2)n[nH]1 | 3 | -2 | 24 | 54* | 0 | -10
COc1ccc(/C=N/N(C)C2=NCCN2)c(OC)c1OC | 0 | 5 | -86* | -90 | -2 | -4
Cc1ccc(C(=O)Nc2ccc(S(=O)(=O)N3CCOCC3)cc2)cc1 | -1 | 0 | -8 | 2 | -4 | -1
SMILES | MPTP block | dFosB act | HSF1 inhib | HSF-1 act | HSP90 inh | Platelet DG rel
S=c1[nH]nc(-c2ccco2)n1/N=C/C(Cl)=C/c1ccccc1 | 8 | -3 | 142 | 182* | 3 | 0
C=C(C(=O)c1ccccc1)C(CC(=O)c1ccccc1)c1ccccc1 (stereo not drawn) | 2 | -2 | 86 | 144* | 1 | 1
CCOC(=O)Cn1c(CCC(=O)O)ccc1-c1ccc(F)cc1 | 0 | -3 | -77* | -82 | -2 | 0
COc1ccc(CCn2nnc(-c3ccc(NC(C)=O)c(Cl)c3)n2)cc1 | 0 | 33* | -1 | 3 | 2 | -1
CCC(=O)N1N=C(c2ccc(Cl)cc2)CC1c1ccco1 (stereo not drawn) | 3 | -11 | 7 | 12 | 9 | 0
CN1CCN(C(=O)c2ccc3c(Cl)c4c(nc3c2)CCCC4)CC1 | -1 | 2 | 108 | 136* | 0 | 1
CCN(CC)C(=O)Cn1cc(C(=O)C(=O)Nc2ccc3c(c2)OCCO3)c2ccccc21 | 2 | 1 | 12 | 19 | -4 | 4
COc1cccc2c1-c1c(C(=O)O)cccc1C2=O | -1 | -2 | -5 | -26 | 2 | 8
c1ccc2c(c1)[nH]c1c(N3CCC4(CC3)OCCO4)ncnc12 | 46 | 8 | -6 | 2 | 1 | -1
CN1C(=O)C2C(c3ccc(N(C)C)cc3)=NN(Cc3ccccc3)C2C1=O (stereo not drawn) | 0 | -6 | 29 | 75* | 4 | 2
Cc1cc(C)n(CCNC(=O)c2ccc3c(c2)OCO3)n1 | 0 | 2 | 11 | 58* | -4 | -6
Cc1ccc(C2=N/C(=C/N3CCOCC3)C(=O)O2)cc1 | -1 | -7 | 25 | 30 | -3 | -1
CCOc1ccc(NC(=O)Nc2c(C)n(C)n(-c3ccccc3)c2=O)cc1 | 1 | -2 | -3 | 9 | -2 | 6
O=C1Nc2ccccc2N=C(c2ccc3c(c2)OCO3)C1N(CCc1ccccc1)C(=O)CSc1ncccn1 (stereo not drawn) | 0 | nt | nt | nt | nt | nt
Cc1nc2ccccc2n1Cc1ccccc1 | 1 | 1 | -3 | -5 | 6 | -10
N#Cc1cnc(Nc2ccc(F)cc2)nc1N | 2 | 1 | 31 | 72* | -1 | -2
O=C1NC(=S)S/C1=C/c1ccc(N2CCOCC2)o1 | 40 | 49* | 7 | 2 | 0 | -1
O=C(/C(=C(\[O-])c1ccccc1)[n+]1ccc2ccccc2c1)c1ccc([N+](=O)[O-])cc1 | -1 | 2 | -64* | -72 | 0 | -3
CCCCNC(=O)C1(C)CCCCN1C(=O)c1c(F)ccc(C)c1F (stereo not drawn) | 0 | nt | nt | nt | nt | nt
COc1cccc(N2CCN(S(=O)(=O)c3ccc(-c4coc(C)n4)cc3)CC2)c1 | 0 | 3 | 28 | 73* | -1 | 6
